In ChEMBL document CHEMBL1201862, “PubChem BioAssay data set” (2004):
About 5,100 (12%) of roughly 44,000 sequences were called active. Rule as the data show it: active = GI50 up to about 1.1 µM and inactive = higher. Only a selection was taken, and actives are over-represented in it overall. Potency and affinity values are given separately.

What follows are substances tested on MCF7.

Row | Substance | GI50 [nM]
1 | [Bis(aminomethyl)dimethylsilane]tetrachloroplatinum(IV), CHEMBL2146190 | 2970
2 | SENNOSIDES, CHEMBL2108559 | 183
3 | [Bis(aminomethyl)tetramethylenesilane]tetrachloropaltinum(IV), CHEMBL2146189 | 1640
4 | [Bis(aminomethyl)pentamethylenesilane]dichloropaltinum(II), CHEMBL2146202 | 249
5 | [Bis(aminomethyl)pentamethylenesilane]tetrachloropaltinum(IV), CHEMBL2146204 | 290
6 | [Bis(aminomethyl)tetramethylenesilane]dichloropaltinum(II), CHEMBL2146205 | 2220
7 | CISPLATIN, CHEMBL11359 | 3010
